Compounds with a hit are over-represented: about 4.7% of the library has one in this group of screens.
proKLK7 act: activators of human kallikrein-7 zymogen. P49862. purified proKLK7, EDANS-DABCYL substrate fluorescence; 100% is mature enzyme control, 0% vehicle. activation, % at 7 µM. 370,000 tested, 0.9% active;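 active = activation above the mean of all tested compounds plus 3 SD, computed per campaign excluding outliers beyond control limits, cut at about 13% in these data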
rCAG binder: r(CAG) repeat RNA binding; TO-PRO-1 dye displacement fluorescence; inhibition, % at 3 µM; 370,000 tested, 1.3% active; AID 651821;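 active = inhibition above the plate cutoff, the mean of all test compounds on that plate plus 3 SD, cut at about 35% in these data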;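 note: 0% = DMSO alone and 100% = 100 µM mitoxantrone as full dye displacement; higher means more dye released from RNA so lower well fluorescence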
ADAM17 inh: inhibitors of human ADAM17. P78536. recombinant ADAM17, EDANS/DABCYL FRET peptide cleavage. inhibition, % at 6.95 µM. 370,000 tested, 0.83% active. AID 720648;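 active = inhibition above the mean of compounds lying between control limits plus 3 SD, set per campaign, cut at about 8.5% in these data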;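 note: 0% = DMSO-only wells as the low control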
Target sequence (P78536 215-824 limits assumed): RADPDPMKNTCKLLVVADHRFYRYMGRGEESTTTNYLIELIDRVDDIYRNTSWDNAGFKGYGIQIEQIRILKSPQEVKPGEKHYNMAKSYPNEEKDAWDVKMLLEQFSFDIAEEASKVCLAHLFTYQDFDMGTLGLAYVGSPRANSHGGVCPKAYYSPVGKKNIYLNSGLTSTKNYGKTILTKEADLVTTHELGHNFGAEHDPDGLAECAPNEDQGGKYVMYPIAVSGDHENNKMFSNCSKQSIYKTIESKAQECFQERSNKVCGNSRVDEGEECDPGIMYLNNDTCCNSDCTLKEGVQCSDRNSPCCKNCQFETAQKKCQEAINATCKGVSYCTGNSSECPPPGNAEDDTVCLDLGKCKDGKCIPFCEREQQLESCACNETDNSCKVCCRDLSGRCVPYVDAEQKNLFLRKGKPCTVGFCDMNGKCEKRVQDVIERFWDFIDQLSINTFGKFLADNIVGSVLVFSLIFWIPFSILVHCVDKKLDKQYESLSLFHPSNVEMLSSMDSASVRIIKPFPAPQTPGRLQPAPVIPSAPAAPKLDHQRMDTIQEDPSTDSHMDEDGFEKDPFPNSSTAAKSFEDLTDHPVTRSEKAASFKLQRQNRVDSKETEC
Pemphigus Ab inh: blocks pemphigus antibody binding to human desmoglein-3; P32926; DSG3-coupled beads, scFv-anti-DSG3-GFP binding, flow cytometry; hits give low values; binding (percent of control), % at 10 µM; 310,000 tested, 0.48% active; AID 588358;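 active = binding more than 3 SD below its plate's average and above zero; inconclusive = below that plate limit but binding exactly zero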;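 note: hits lower antibody fragment binding to DSG3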
MPTP inh: inhibitors of mitochondrial permeability transition pore | isolated mouse mitochondria, Ca2+ swelling absorbance, 30 min | inhibition, % at 10 µM | 360,000 tested, 1.4% active | AID 602449;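 active = inhibition of 50% or more, scaled per plate between neutral and stimulator controls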;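 note: 0% = DMSO wells given calcium and 100% = 1 mM EGTA wells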
ADAM10 inh: inhibits human ADAM10; recombinant ADAM10, EDANS/DABCYL FRET peptide cleavage, 3 h; inhibition, % at 7 µM; O14672; 370,000 tested, 0.62% active;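 active = inhibition above a per-campaign cutoff equal to the mean of compounds falling between control-based bounds plus 3 SD, cut at about 20% in these data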;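 note: 0% = DMSO wells while the 100% control is not disclosed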
KLK7 act conf: proKLK7 activation, confirmation; shares compounds with proKLK7 act; purified proKLK7, EDANS-DABCYL substrate fluorescence; scaled: vehicle 0, mature enzyme 100; activation, % at 7 µM; 3,200 tested, 68% active; AID 686949;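 active = activation, as change over the incubation, above the mean of all tested compounds plus 3 SD, cut at about 13% in these data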
EDANS-DABCYL int: fluorescence interference counter-screen for KLK7 activators | shares compounds with proKLK7 act | EDANS-DABCYL substrate fluorescence interference, no enzyme, 4 h; solvent 0%, active enzyme control 100% | activation, % at 7 µM | 3,200 tested, 80% active;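 active = activation above the all-compound mean plus 3 SD, ignoring values outside control-based bounds, cut at about 4.8% in these data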;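 note: value is the 4 h activation minus the activation read at time zero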
K7 EDANS ctr: optically interferes with EDANS-DABCYL fluorescence, kallikrein-7 activator counter-screen; shares compounds with proKLK7 act; EDANS-DABCYL peptide fluorescence interference, no enzyme; EC50, µM; 250 tested, 20% active;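 active = compounds that raise the fluorescence signal in this interference counterscreen, with EC50 at or below 10 µM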;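 note: intact quenched peptide substrate alone read at 355 nm excitation and 520 nm emission; signal is fluorescence gain from T0 to T4 after four hours at room temperature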
* marks the source's active call; other numbers are inactive results.

For CC(C(=O)c1ccc2ccccc2c1)N1CCCCC1 (configuration not stated) the results were proKLK7 act 32*, rCAG binder -4, ADAM17 inh -54, Pemphigus Ab inh 96, MPTP inh -1, ADAM10 inh -146, KLK7 act conf -2 and EDANS-DABCYL int 1.
COCCN1Cc2cc(=O)n3c([nH]c4ccccc43)c2C1=N was read as proKLK7 act 22*, rCAG binder 3, ADAM17 inh inactive, Pemphigus Ab inh 107, MPTP inh 2, ADAM10 inh inactive, KLK7 act conf 19*, EDANS-DABCYL int -8 and K7 EDANS ctr >70.
For Cc1cc(=O)oc2cc(OCC(=O)N3CCN(C(C)c4ccccc4)CC3)c(Cl)cc12 (configuration not stated) the results were proKLK7 act 38*, rCAG binder -2, ADAM17 inh inactive, Pemphigus Ab inh 88, MPTP inh -1, ADAM10 inh inactive, KLK7 act conf 63* and EDANS-DABCYL int 75*.
For CCn1c(=O)n(CC)c2cc([N+](=O)[O-])c(N3CCNCC3)cc21 the results were proKLK7 act 1, rCAG binder -3, ADAM17 inh -5, Pemphigus Ab inh 96, MPTP inh 3 and ADAM10 inh -13.
`N#C/C=C/C#N` gave proKLK7 act 0, rCAG binder 2, ADAM17 inh 0, Pemphigus Ab inh 101, MPTP inh -1 and ADAM10 inh 10.
`O=c1ccc2cc(O[C@@H]3O[C@@H](CO)[C@H](O)[C@@H](O)[C@@H]3O)c(O)cc2o1` gave proKLK7 act 65*, rCAG binder -1, ADAM17 inh inactive, Pemphigus Ab inh 103, MPTP inh -1, ADAM10 inh inactive, KLK7 act conf 77* and EDANS-DABCYL int 84*.
Cc1cccc(N2CCc3c2nc2ccccc2c3N)c1 was read as proKLK7 act 22*, rCAG binder 9, ADAM17 inh -130, Pemphigus Ab inh 113, MPTP inh 3, ADAM10 inh -425, KLK7 act conf -27 and EDANS-DABCYL int -22.
`Cc1nc2ccccc2c(=O)n1-c1cc([N+](=O)[O-])cc([N+](=O)[O-])c1` gave proKLK7 act 0, rCAG binder -4, ADAM17 inh -1, Pemphigus Ab inh 85, MPTP inh 1 and ADAM10 inh 11.
Screening O=C(c1cccn2c(=O)c3ccccc3nc12)N1CCC2(CC1)OCCO2 returned proKLK7 act 40*, rCAG binder 0, ADAM17 inh -347, Pemphigus Ab inh 102, MPTP inh 2, ADAM10 inh inactive, KLK7 act conf 42* and EDANS-DABCYL int 49*.
Screening CCN(CCNc1ccc([N+](=O)[O-])c2cccnc12)S(=O)(=O)c1ccccc1 returned proKLK7 act 1, rCAG binder 0, ADAM17 inh -2, Pemphigus Ab inh 133, MPTP inh 4 and ADAM10 inh -10.
`CN(C)CC1CCCCC1OC(=O)Cc1ccc(Cl)c([N+](=O)[O-])c1` (configuration not stated) gave proKLK7 act 0, rCAG binder 5, ADAM17 inh 0, Pemphigus Ab inh 103, MPTP inh 0 and ADAM10 inh -2.
Cc1ccc(NC(=O)c2ncn(CCCNCCN3CCOCC3)n2)cc1C was read as proKLK7 act 0, rCAG binder -2, ADAM17 inh -6, Pemphigus Ab inh 110, MPTP inh -1 and ADAM10 inh -11.
COC(=O)C1=C(C(=O)OC)C2OC1c1cc3ccccc3cc12 was read as proKLK7 act 0, rCAG binder 0, ADAM17 inh -4, Pemphigus Ab inh 91, MPTP inh -2 and ADAM10 inh -14.
For C=CCOC(=O)COc1cc(C)cc2oc(=O)c3c(c12)CCC3 the results were proKLK7 act 41*, rCAG binder 3, ADAM17 inh -71, MPTP inh -1, ADAM10 inh -293, KLK7 act conf 44* and EDANS-DABCYL int 44*.
`Cc1cc(=O)oc2cc(OCC(=O)N3C[C@H]4C[C@@H](C3)c3cccc(=O)n3C4)c(Cl)cc12` gave proKLK7 act 0, rCAG binder 0, ADAM17 inh -14, MPTP inh -1 and ADAM10 inh -66.
For c1ccc2oc(-c3ccc4c(c3)CNCc3cnnn3-4)cc2c1 the results were proKLK7 act 22*, rCAG binder 3, ADAM17 inh -245, MPTP inh 2, ADAM10 inh inactive, KLK7 act conf 19* and EDANS-DABCYL int 19*.
`O=C(c1cc(-c2ccccc2)nc2ccccc12)N1CCC2(CC1)OCCO2` gave proKLK7 act -1, rCAG binder -8, ADAM17 inh -5, Pemphigus Ab inh 117, MPTP inh -1 and ADAM10 inh -8.
For Nc1ccc2ccc3cccc[n+]3c2c1 the results were proKLK7 act 95*, rCAG binder inactive, ADAM17 inh -22, Pemphigus Ab inh 90, MPTP inh 0, ADAM10 inh -53, KLK7 act conf 73* and EDANS-DABCYL int 66*.
For CC(C)NC(C)C(=O)c1ccc2ccccc2c1 (configuration not stated) the results were proKLK7 act 27*, rCAG binder 2, ADAM17 inh -31, Pemphigus Ab inh 97, MPTP inh 14, ADAM10 inh -93, KLK7 act conf 4 and EDANS-DABCYL int 8.3*.
For CC(=O)c1cc(C(C)=O)c(C)[n+](C)c1C the results were proKLK7 act -1, rCAG binder -1, ADAM17 inh 0, MPTP inh 2 and ADAM10 inh 2.
Screening COc1ccc(-c2cc(=NCCCCCC(=O)O)c3cc(C)ccc3o2)cc1 returned proKLK7 act 105*, rCAG binder 1, ADAM17 inh inactive, Pemphigus Ab inh 90, MPTP inh -3, ADAM10 inh inactive, KLK7 act conf 64* and EDANS-DABCYL int 72*.
For O=C(c1cccn2c(=O)c3cc(Cl)ccc3nc12)N1CCC2(CC1)OCCO2 the results were proKLK7 act 14*, rCAG binder -1, ADAM17 inh -175, Pemphigus Ab inh 103, MPTP inh -3, ADAM10 inh inactive, KLK7 act conf 58* and EDANS-DABCYL int 73*.

Source: PubChem
